Assay results taken from the supplement of paper PMC10849652.
Of roughly 7,900 targets only a part is listed; those with a hit were picked by preference. About 0.6% of all pairs of compound and target were hits.

Compound: CCCc1cc(C)[nH]c(=O)c1CNC(=O)c1cc(-c2ccnc(N3CCN(C)CC3)c2)cc2c1cnn2C(C)C
Experiment: log2 fold change, soluble protein after heating vs DMSO (PISA); higher = thermal stabilisation; K562 cells, 10 uM, 30 min; active = over 0.2 and 3.5 SD of the protein, either way, in both replicates (recomputed)
Outline: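 Values are thermal stability changes relative to control samples and are taken from duplicates. They are stated as log2 fold changes. Before quantification by TMTpro 16plex LC-MS/MS with equalised channel sums, K562 cells at 2×10^6 cells/mL were treated with 10 μM compound for 30 min, heated in aliquots for 3 min across 48°C-58°C, pooled, extracted in PBS with 0.5% NP-40 at 4°C, and centrifuged at 21,000xg for 90 min to give the soluble supernatant.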

Sequence of UniProt Q502W6 (Q502W6 whole entry, looked up): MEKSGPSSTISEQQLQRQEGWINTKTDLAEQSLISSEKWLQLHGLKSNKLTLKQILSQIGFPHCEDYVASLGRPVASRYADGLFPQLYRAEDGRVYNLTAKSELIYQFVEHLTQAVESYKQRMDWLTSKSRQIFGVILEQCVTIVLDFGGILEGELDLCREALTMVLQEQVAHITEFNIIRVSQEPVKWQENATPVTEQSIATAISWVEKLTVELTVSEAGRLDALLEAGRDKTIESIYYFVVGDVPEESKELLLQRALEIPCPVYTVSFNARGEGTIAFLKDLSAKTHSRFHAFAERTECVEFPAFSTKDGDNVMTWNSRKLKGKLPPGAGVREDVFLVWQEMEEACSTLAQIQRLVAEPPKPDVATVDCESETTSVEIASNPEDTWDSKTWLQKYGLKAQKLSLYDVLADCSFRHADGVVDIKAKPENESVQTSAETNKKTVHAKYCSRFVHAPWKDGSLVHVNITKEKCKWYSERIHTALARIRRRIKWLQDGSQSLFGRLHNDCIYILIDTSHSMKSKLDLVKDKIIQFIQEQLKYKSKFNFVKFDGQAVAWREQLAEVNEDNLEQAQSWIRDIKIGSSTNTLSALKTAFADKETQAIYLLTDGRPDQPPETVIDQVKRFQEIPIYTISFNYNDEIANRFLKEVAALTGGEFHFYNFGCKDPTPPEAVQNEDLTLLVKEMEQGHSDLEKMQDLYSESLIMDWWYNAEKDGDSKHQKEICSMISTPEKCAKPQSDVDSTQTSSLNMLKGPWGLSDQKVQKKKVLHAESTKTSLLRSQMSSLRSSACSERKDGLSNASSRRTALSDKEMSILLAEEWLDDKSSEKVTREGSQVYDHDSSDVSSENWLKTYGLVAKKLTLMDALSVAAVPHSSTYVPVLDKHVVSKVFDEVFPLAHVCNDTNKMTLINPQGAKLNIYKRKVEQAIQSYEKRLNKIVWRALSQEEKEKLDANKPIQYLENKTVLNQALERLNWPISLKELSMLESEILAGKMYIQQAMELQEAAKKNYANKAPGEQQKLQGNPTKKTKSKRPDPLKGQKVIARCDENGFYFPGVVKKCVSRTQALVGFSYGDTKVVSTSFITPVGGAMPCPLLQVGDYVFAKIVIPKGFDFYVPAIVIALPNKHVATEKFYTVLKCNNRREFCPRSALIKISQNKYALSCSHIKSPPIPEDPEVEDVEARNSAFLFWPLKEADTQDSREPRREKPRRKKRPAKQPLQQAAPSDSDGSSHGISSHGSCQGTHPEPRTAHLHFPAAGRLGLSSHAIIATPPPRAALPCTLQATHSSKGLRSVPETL
Sequence of UniProt Q9NUM4 (Q9NUM4 whole entry, looked up): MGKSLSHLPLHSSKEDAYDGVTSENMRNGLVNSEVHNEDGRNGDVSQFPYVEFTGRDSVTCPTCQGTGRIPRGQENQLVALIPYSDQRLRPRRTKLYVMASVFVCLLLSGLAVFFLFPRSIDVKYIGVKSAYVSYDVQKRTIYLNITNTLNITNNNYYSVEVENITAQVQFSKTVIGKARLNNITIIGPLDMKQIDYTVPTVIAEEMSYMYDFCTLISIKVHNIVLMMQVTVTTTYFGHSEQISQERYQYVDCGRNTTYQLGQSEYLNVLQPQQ
Sequence of UniProt Q8IWA0 (Q8IWA0 whole entry, looked up): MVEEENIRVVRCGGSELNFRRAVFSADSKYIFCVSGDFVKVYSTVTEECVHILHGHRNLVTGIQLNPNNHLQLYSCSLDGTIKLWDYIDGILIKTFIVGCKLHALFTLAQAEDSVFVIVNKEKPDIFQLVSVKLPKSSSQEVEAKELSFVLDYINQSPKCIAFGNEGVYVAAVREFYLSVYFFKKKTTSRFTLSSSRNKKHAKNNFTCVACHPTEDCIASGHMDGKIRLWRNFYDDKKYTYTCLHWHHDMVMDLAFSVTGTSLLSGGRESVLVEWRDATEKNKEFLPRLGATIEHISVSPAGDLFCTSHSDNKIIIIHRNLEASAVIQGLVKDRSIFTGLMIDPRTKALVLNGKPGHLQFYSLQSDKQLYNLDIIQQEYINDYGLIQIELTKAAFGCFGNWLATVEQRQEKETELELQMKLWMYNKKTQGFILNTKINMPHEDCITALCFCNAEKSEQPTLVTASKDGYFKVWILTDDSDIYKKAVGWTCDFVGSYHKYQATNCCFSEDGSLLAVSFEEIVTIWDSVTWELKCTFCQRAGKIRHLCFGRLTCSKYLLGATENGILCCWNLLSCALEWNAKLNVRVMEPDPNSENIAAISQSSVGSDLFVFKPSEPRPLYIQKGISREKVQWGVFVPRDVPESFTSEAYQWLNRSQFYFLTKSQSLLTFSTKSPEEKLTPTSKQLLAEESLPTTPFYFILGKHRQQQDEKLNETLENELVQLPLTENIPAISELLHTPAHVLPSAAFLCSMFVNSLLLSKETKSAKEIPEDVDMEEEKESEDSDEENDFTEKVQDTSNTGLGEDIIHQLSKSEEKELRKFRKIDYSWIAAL
Sequence of UniProt Q92890 (Q92890 whole entry, looked up): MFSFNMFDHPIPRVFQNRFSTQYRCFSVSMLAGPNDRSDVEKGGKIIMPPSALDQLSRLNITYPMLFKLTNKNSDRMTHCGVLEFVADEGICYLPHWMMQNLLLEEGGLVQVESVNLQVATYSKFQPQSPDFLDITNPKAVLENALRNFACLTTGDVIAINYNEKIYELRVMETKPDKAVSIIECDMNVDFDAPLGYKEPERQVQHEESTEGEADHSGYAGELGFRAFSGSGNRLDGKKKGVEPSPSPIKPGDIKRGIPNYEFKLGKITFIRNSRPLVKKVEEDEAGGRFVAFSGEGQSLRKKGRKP
Sequence of UniProt Q9NVA4 (Q9NVA4 whole entry, looked up): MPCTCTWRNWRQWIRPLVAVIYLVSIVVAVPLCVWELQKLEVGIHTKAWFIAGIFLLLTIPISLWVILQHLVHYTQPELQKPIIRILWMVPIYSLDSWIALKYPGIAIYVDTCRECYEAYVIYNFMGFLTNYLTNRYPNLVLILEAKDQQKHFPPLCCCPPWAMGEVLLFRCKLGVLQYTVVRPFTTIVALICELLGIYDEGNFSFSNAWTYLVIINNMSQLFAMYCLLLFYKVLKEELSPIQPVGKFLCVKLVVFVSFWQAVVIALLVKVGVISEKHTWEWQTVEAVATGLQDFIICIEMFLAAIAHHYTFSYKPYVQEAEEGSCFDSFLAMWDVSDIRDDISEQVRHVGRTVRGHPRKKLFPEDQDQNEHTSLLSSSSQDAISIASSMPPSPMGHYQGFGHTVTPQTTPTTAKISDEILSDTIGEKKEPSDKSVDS
Sequence of UniProt Q96DX7 (Q96DX7 whole entry, looked up): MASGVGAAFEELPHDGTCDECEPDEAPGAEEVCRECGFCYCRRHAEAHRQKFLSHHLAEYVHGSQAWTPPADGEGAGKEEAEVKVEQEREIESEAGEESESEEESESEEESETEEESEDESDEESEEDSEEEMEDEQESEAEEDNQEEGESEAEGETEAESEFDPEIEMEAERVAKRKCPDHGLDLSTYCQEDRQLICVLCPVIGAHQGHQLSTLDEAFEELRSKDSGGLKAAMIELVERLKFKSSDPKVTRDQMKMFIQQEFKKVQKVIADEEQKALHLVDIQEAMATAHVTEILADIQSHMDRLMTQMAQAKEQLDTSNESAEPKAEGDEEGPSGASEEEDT
Sequence of UniProt Q9Y5Z9 (Q9Y5Z9 whole entry, looked up): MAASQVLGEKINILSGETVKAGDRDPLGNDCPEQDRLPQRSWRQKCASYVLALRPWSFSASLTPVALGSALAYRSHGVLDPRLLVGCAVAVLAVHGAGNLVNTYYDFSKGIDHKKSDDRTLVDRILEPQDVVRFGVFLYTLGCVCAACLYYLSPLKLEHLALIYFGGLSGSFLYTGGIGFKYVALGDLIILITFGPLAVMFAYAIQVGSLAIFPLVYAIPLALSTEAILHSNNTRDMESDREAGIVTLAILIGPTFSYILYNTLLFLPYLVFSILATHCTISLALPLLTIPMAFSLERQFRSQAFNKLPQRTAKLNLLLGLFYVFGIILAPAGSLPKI
Sequence of UniProt Q9Y5K5 (Q9Y5K5 whole entry, looked up): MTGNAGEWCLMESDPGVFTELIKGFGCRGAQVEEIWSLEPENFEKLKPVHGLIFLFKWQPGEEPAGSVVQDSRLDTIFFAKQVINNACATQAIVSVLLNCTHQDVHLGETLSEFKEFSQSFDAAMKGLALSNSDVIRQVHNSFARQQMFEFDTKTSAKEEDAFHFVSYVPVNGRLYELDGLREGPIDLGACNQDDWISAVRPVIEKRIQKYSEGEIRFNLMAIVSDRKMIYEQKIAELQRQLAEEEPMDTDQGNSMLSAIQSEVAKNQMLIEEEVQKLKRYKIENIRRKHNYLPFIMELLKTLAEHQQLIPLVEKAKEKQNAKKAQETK
Sequence of UniProt Q5U3C3 (Q5U3C3 whole entry, looked up): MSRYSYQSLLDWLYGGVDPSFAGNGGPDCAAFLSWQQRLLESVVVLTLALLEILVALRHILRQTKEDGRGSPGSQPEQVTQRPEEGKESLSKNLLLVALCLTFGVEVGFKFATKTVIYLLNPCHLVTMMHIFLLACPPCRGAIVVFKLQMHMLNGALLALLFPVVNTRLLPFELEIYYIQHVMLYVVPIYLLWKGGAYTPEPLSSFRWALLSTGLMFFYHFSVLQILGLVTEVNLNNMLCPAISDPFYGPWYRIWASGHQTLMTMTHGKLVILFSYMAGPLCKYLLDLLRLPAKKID
Sequence of UniProt Q9NQZ2 (Q9NQZ2 whole entry, looked up): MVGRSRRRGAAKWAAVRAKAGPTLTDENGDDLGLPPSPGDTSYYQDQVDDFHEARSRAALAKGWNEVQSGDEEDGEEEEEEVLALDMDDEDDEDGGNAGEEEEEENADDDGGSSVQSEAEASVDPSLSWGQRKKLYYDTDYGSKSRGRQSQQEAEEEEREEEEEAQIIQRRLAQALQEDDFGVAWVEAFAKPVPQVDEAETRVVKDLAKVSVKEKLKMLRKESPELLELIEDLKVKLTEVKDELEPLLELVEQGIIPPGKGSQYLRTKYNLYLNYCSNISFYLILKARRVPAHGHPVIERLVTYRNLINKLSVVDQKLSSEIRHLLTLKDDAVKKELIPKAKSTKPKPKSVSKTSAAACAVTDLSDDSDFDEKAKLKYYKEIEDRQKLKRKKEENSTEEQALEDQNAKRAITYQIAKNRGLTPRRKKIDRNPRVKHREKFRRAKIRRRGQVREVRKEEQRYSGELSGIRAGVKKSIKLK

log2 fold change, inactive:
UXT isoform 2 (UniProt Q9UBK9) 0.041
VWA3B isoform 6 (UniProt Q502W6) -0.169
TMEM164 (UniProt Q5U3C3) -0.305
TXN2 (UniProt Q99757) 0.095
WDR37 isoform 2 (UniProt Q9Y2I8) 0.028
UBA52 (UniProt P62987) 0.205
U2AF1L5 (UniProt P0DN76) 0.06
TRIM44 (UniProt Q96DX7) 0
USP15 (UniProt Q9Y4E8) 0.041
UTP3 (UniProt Q9NQZ2) 0.101
TTC33 (UniProt Q6PID6) -0.471
WDR75 (UniProt Q8IWA0) 0.107
UFD1 isoform 1 (UniProt Q92890) -0.015
TXNL4B (UniProt Q9NX01) -0.06
TMEM189-UBE2V1 (UniProt I3L0A0) -0.182
WARS1 (UniProt G3V277) -0.338
UNC119B (UniProt A6NIH7) -0.108
TSEN2 (UniProt Q8NCE0) 0.097
UCHL5 isoform 3 (UniProt Q9Y5K5) 0.047
TMEM184C (UniProt Q9NVA4) -0.028
TMEM106B (UniProt Q9NUM4) -0.023
UBIAD1 (UniProt Q9Y5Z9) 0.023
